Assays:
Test in all cases: PBM binding z-score (relative to random genomic background probes); higher = stronger binding; sequences stand for … in GC…GCGATTGACAGCGTAGAATGAAGG
[1] = system: FXR:RXRa (NR concentration 270 nM, RXRa partner concentration 90 nM)
Summary of the method: (§1)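 Ligand-free nuclear receptor dimers were applied to custom Agilent 4×180K protein-binding microarrays whose double-stranded probes carried direct-repeat seeds, single-nucleotide variants, half-site ablations and random human genomic background sequences in 34-nt variable regions. Incubation lasted 1 h. Binding z-scores were computed against the random background probes from regression-normalized fluorescence.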

[2] = system: LXRa:RXRa (NR concentration 270 nM, RXRa partner concentration 90 nM)
Summary of the method: as §1

[3] = system: LXRa homodimer (NR concentration 270 nM)
Summary of the method: as §1

[4] = system: LXRb:RXRa (NR concentration 270 nM, RXRa partner concentration 90 nM)
Summary of the method: as §1

[5] = system: PPARa:RXRa (NR concentration 270 nM, RXRa partner concentration 90 nM)
Summary of the method: as §1

[6] = system: PPARg:RXRa (NR concentration 180 nM, RXRa partner concentration 90 nM)
Summary of the method: as §1

[7] = system: PPARg:RXRa 270nM:90nM, anti-RXR (NR concentration 270 nM, RXRa partner concentration 90 nM)
Summary of the method: as §1

[8] = system: PPARg:RXRa 30nM:10nM, anti-RXR (NR concentration 30 nM, RXRa partner concentration 10 nM)
Summary of the method: as §1

[9] = system: PPARg:RXRa 90nM:30nM, anti-RXR (NR concentration 90 nM, RXRa partner concentration 30 nM)
Summary of the method: as §1

Sequence | PBM binding z-score [1] | PBM binding z-score [2] | PBM binding z-score [3] | PBM binding z-score [4] | PBM binding z-score [5] | PBM binding z-score [6] | PBM binding z-score [7] | PBM binding z-score [8] | PBM binding z-score [9]
CTGAGTAGGTTACGAGGGGGCATTCAGTGCGAAT | 1.65 | 7.17 | 2.04 | 6.26 | 3.73 | 4.46 | 4.41 | 1.42 | 3.41
CTATGTAGGTTAAGGGGCTCATTCAGTTTGAAAG | 0.164 | 0.226 | -0.199 | 1.35 | 4.02 | 6.99 | 6.59 | 4.66 | 6.73
CTATGTAGGTTAAGGGGGTCATACAGTTTGAAAG | 5.2 | 5.02 | 1.99 | 6.22 | 6.21 | 8.81 | 8.13 | 6.16 | 8.11
CTATGTAGGTTAATGGGGTCATTCAGTTTGAAAG | 5.79 | 5.31 | 3.46 | 5.41 | 6.23 | 7.9 | 7.12 | 4.64 | 6.55
TGGAGTAGGTTACGGGGGCATTCAGGGATGAAGA | 3.28 | 3.37 | 1.38 | 5.17 | 4.73 | 7.46 | 6.49 | 4.07 | 5.66
TCGAGTAGGTTACGAGGGCATTCAGGGATGAAGA | 0.963 | 1.16 | -0.0456 | 0.518 | 2.58 | 3.58 | 3.11 | 1.61 | 2.6
TCGAGTAAGTTACGGGGGCATTCAGGGATGAAGA | 1.79 | 1.83 | 0.43 | 4.1 | 2.64 | 1.06 | 1.98 | 1.45 | 1.77
CTATGGAGGTTAAGGGGGTCATTCAGTTTGAAAG | 6.34 | 5.63 | 4.04 | 6.44 | 6.28 | 6.41 | 6.6 | 3.97 | 5.74
CCTAGTAGGTTACGAGGGGGCATTCAGTGCGAAT | 3.31 | 7.55 | 1.8 | 6.51 | 4.13 | 5.11 | 5.4 | 2.24 | 4.28
TCGAGTAGGTTACGGGGGTATTCAGGGATGAAGA | 1.78 | 2.4 | 0.457 | 4.07 | 3.45 | 4.49 | 4.53 | 2.64 | 3.61
CCGAGTAGGTTACGAGTGGGCATTCAGTGCGAAT | 0.0253 | 3.62 | -0.367 | 0.771 | 1.09 | 0.765 | 1.33 | -0.376 | 0.662
CTATGTAGGTTAAGGGGGTAATTCAGTTTGAAAG | 1.45 | 2.81 | 0.813 | 4.23 | 4.84 | 7.58 | 6.9 | 5.33 | 6.78
CCGAGTAGGTTAAGAGGGGGCATTCAGTGCGAAT | 3.24 | 6.72 | 1.5 | 5.79 | 3.21 | 1.93 | 3.19 | 0.978 | 2.43
TCGAGTAGGTTACGGGGGCCTTCAGGGATGAAGA | 1.17 | 1.71 | 0.239 | 4.15 | 2.99 | 2.78 | 3.68 | 1.85 | 2.72
CTATGTAGGTTTAGGGGGTCATTCAGTTTGAAAG | 4.33 | 4.71 | 4.34 | 5.97 | 5.41 | 4.01 | 5.15 | 2.66 | 4.77
CTATGTAGGTTGAGGGGGTCATTCAGTTTGAAAG | 4.59 | 4.82 | 2 | 6.24 | 5.54 | 4.5 | 5.93 | 2.9 | 5.21
CTTTGTAGGTTAAGGGGGTCATTCAGTTTGAAAG | 5.24 | 5.35 | 3.53 | 6.5 | 6.06 | 7.86 | 7.59 | 5.64 | 7.23
CCGAGTAGGTTACGAGGGTGCATTCAGTGCGAAT | 0.536 | 5.55 | -0.00974 | 2.43 | 1.8 | 1.46 | 1.92 | 0.234 | 1.13
TCGAGCAGGTTACGGGGGCATTCAGGGATGAAGA | 2.74 | 2.64 | 0.7 | 4.88 | 4.14 | 4.31 | 4.37 | 2.24 | 3.46
CTATGTAGATTAAGGGGGTCATTCAGTTTGAAAG | 4.51 | 4.72 | 3.33 | 6.12 | 5.52 | 4.29 | 5.06 | 2.72 | 4.53
CTATGTAGGTTAAGGGGGTCATTCAATTTGAAAG | 5.04 | 4.74 | 2.45 | 6.26 | 6.18 | 8.92 | 7.74 | 5.91 | 8.06
CTATGTATGTTAAGGGGGTCATTCAGTTTGAAAG | 4.79 | 5 | 3.54 | 6.57 | 5.68 | 5.43 | 6.26 | 3.94 | 5.84
TCGAGTAGGTTACGGGGGCACTCAGGGATGAAGA | 2.26 | 2.67 | 0.365 | 4.7 | 4.43 | 6.44 | 6.05 | 3.54 | 5.14
TCGAGTAGGTTACGGGGGCATTAAGGGATGAAGA | 2.01 | 2.81 | 0.404 | 4.64 | 4.16 | 6.03 | 5.7 | 3.23 | 5.14
CCGAGTAGGTTTCGAGGGGGCATTCAGTGCGAAT | 1.41 | 2.96 | 1.18 | 4.53 | 2.37 | -0.183 | 1.67 | 0.107 | 1.44
CCGAGTAGGTCACGAGGGGGCATTCAGTGCGAAT | 6.09 | 6.71 | 1.59 | 6.56 | 5.66 | 7.8 | 7.12 | 4.32 | 6.72

Sequence | PBM binding z-score [1] | PBM binding z-score [2] | PBM binding z-score [3] | PBM binding z-score [4] | PBM binding z-score [5] | PBM binding z-score [6] | PBM binding z-score [7] | PBM binding z-score [8] | PBM binding z-score [9]
CTATGTAGGTTAAGGGGGTCTTTCAGTTTGAAAG | 0.885 | 1.5 | 0.399 | 3.78 | 4.64 | 7.24 | 7.16 | 4.5 | 6.8
CTATGTAGGTTCAGGGGGTCATTCAGTTTGAAAG | 5.43 | 5.56 | 4.57 | 6.31 | 5.86 | 5.72 | 6.22 | 3.18 | 5.1
TCGAGTAGGTTACGGTGGCATTCAGGGATGAAGA | 0.0909 | 0.257 | -0.578 | 0.0794 | 1.81 | 1.73 | 2.29 | 1.44 | 1.9
CTATTTAGGTTAAGGGGGTCATTCAGTTTGAAAG | 4.85 | 4.88 | 2.76 | 6.33 | 5.72 | 7.22 | 7.14 | 4.74 | 6.89
CTATGTAGGTAAAGGGGGTCATTCAGTTTGAAAG | 4.07 | 4.67 | 2.77 | 5.98 | 5.92 | 7.28 | 7.12 | 4.91 | 6.93
CCGAGTAGGTAACGAGGGGGCATTCAGTGCGAAT | 1.91 | 5.77 | 0.734 | 4.7 | 2.83 | 1.05 | 2.41 | 0.082 | 1.9
CCGAGTAGGTTGCGAGGGGGCATTCAGTGCGAAT | 1.26 | 2.94 | 0.489 | 4.71 | 2.73 | 0.173 | 1.85 | 0.127 | 1.53
CTATGTAGGTTAAGGGGGTCATTCACTTTGAAAG | 5.19 | 5.06 | 2.92 | 6.16 | 5.91 | 8.46 | 8.03 | 5.89 | 8.28
CTATGTAGGTTAACGGGGTCATTCAGTTTGAAAG | 5.18 | 5.6 | 2.97 | 5.87 | 6.19 | 7.77 | 6.92 | 4.45 | 6.47
CTATGTAGGTTAAGGGGGTCATTCATTTTGAAAG | 4.9 | 4.91 | 3.28 | 6.23 | 5.9 | 8.6 | 7.7 | 6.27 | 7.77
CTATGTAGGTTAAGGGGGTCAATCAGTTTGAAAG | 4.51 | 4.86 | 1.5 | 5.67 | 5.86 | 8.09 | 7.41 | 5.18 | 7.66
TCGAGTAGGATACGGGGGCATTCAGGGATGAAGA | 1.26 | 1.43 | 0.346 | 3.58 | 2.35 | 1.24 | 2.72 | 2.22 | 2.53
CCATGTAGGTTAAGGGGGTCATTCAGTTTGAAAG | 4.98 | 4.71 | 3.76 | 6.22 | 5.88 | 7.38 | 7.13 | 4.55 | 6.52
CCGAGTAGGGTACGAGGGGGCATTCAGTGCGAAT | 1.83 | 4.84 | 0.674 | 4.44 | 2.53 | 0.709 | 1.58 | 0.0374 | 1.17
TCGAGTAGGTTACGGGTGCATTCAGGGATGAAGA | 0.435 | 0.756 | -0.274 | 0.94 | 2.22 | 2.3 | 2.7 | 2.01 | 2.23
CTACGTAGGTTAAGGGGGTCATTCAGTTTGAAAG | 5.02 | 5.26 | 2.48 | 6.14 | 5.67 | 4.41 | 5.7 | 2.76 | 4.84
CCGAGTAGGTTACGAGCGGGCATTCAGTGCGAAT | 0.242 | 7.14 | 0.879 | 4.08 | 0.9 | 0.617 | 0.819 | -0.546 | 0.27
CCGAGTAGGTTACGAGGGGGCATTCACTGCGAAT | 2.07 | 7.18 | 1.26 | 6.21 | 3.49 | 2.33 | 3.18 | 1.02 | 2.85
CTATGTAGGTTAAGGGCGTCATTCAGTTTGAAAG | 0.15 | 0.294 | -0.263 | 0.367 | 3.53 | 5.29 | 5.64 | 3.36 | 5.17
CTATGTAGGTTAAGGGGGTCATTTAGTTTGAAAG | 5.01 | 4.94 | 3.42 | 6.37 | 5.83 | 8.48 | 7.62 | 6.07 | 7.54
TCGAGTAGGTTACGGGGGCATTCCGGGATGAAGA | 2.68 | 2.91 | 0.0862 | 4.94 | 4.29 | 5.89 | 5.67 | 2.85 | 4.91
CAGAGTAGGTTACGAGGGGGCATTCAGTGCGAAT | 3.11 | 7.18 | 2.11 | 6.23 | 3.54 | 3.69 | 4.37 | 2.05 | 3.3
TCGAGTAGGTTACGTGGGCATTCAGGGATGAAGA | -0.0639 | 0.328 | -0.386 | 0.112 | 1.25 | 0.953 | 1.36 | 1.14 | 1.11
TCGAGTGGGTTACGGGGGCATTCAGGGATGAAGA | 2.78 | 3.03 | 1.26 | 5.08 | 4.26 | 5.66 | 5.53 | 3.59 | 4.84
CCGAGTAGGTTACGAGGGGGAATTCAGTGCGAAT | 0.932 | 1.98 | 0.178 | 3.04 | 2.28 | 1.76 | 2.55 | 0.623 | 1.37
TCGAGTAGGTTAAGGGGGCATTCAGGGATGAAGA | 2.95 | 2.79 | 1.01 | 4.58 | 3.99 | 5.19 | 5.78 | 3.91 | 5.72

Reference: the supplement of paper PMC6555819
